In the library only some 4.6% were active in any assay of this set; here they are far more common.
NALP3 yeast inh – NALP3 inhibition in yeast. Yeast reconstituted NLRP3/ASC/caspase-1, beta-gal luminescence, 24 h. inhibition, % at 10 µM. 330,000 tested, 0.39% active. AID 2825;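 active = inhibition of 50% or more; inactive = inhibition below 50%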;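 note: plate controls were induced DMSO wells for no effect and uninduced yeast grown without galactose for full effect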
SKKanGAS inh – SKKanGAS growth inhibition | AID 1662 | inhibition, % at 7.5 µM | 300,000 tested, 1.3% active | S. pyogenes SKKanGAS, kanamycin growth, BacTiter-Glo, 6 h;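 active = mean replicate score, as percent of positive control median, at least 50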;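 note: strain carries kanamycin resistance gene driven by streptokinase promoter and grows in 40 µg/ml kanamycin; loss of luminescence reflects streptokinase promoter inhibition or plain growth inhibition; 0% = median of DMSO wells and 100% = positive control at its reference dose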
tim23-1 inh – inhibits growth of tim23-1 mutant yeast; S. cerevisiae tim23-1 growth, BacTiter-Glo luminescence, 24 h; inhibition, % at 20 µM; 330,000 tested, 1.3% active; AID 463212;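 active = growth inhibition of the mutant yeast at or above 50%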;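 note: temperature-sensitive mutant grown at 25 °C; plate controls were DMSO-treated mutant yeast for no effect and medium wells lacking yeast for full effect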
tim10-1 inh – inhibits growth of tim10-1 mutant yeast. S. cerevisiae tim10-1 ts strain growth, BacTiter-Glo, 24 h. inhibition, % at 20 µM. 330,000 tested, 2.2% active. AID 463190;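 active = inhibition of at least 40%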;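 note: mutant grown at 25 °C; 0% = DMSO wells with yeast and 100% = wells holding no yeast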
TIM10 inh – inhibits growth of TIM10 yeast strain. 330,000 tested, 1.4% active. inhibition, % at 10 µM. AID 463195. S. cerevisiae TIM10 strain growth, BacTiter-Glo luminescence, 24 h;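 active = inhibition of 40% or more at the single tested concentration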;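 note: wild-type TIM10 isogenic control strain grown at permissive 25 °C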
NALP3 yeast conf – confirmation of NALP3 inhibitors in yeast; inhibition, % at 10 µM; 1,300 tested, 81% active; yeast expressing human NALP3, luminescence; shares compounds with NALP3 yeast inh; in the data active = inhibition above about 48%
Casp1-ASC yeast – active in yeast caspase-1-ASC counter-screen for NALP3 inhibitors; shares compounds with NALP3 yeast inh; yeast expressing Caspase-1-ASC, luminescence counter screen; inhibition, % at 10 µM; 1,000 tested, 66% active; AID 488784
NALP3 retest – confirmation retest of NALP3 inhibitors in yeast | shares compounds with NALP3 yeast inh | yeast expressing human NALP3, luminescence read-out | inhibition, % at 10 µM | 1,000 tested, 53% active
tim10-1 confirm – tim10-1 yeast growth inhibition, confirmed; shares compounds with tim10-1 inh; S. cerevisiae tim10-1 ts strain growth, BacTiter-Glo, 24 h; inhibition, % at 20 µM; 7,400 tested, 56% active;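 active = inhibition of yeast growth at or above a set limit in either of two repeat tests at 20 µM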;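 note: tim10-1 mutant grown at permissive 25 °C to find synthetic lethal compounds; 0% = DMSO yeast wells and 100% = medium wells without yeast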
tim10 confirm – TIM10 yeast growth inhibition, confirmed; shares compounds with TIM10 inh; S. cerevisiae tim10 strain growth, BacTiter-Glo luminescence, 24 h; inhibition, % at 10 µM; 4,600 tested, 63% active; AID 463215;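 active = inhibition of yeast growth at or above a set limit in either of two replicates at 10 µM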;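 note: this counterscreen used the strain with wild-type TIM10; 0% = yeast with DMSO and 100% = medium wells lacking yeast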
tim23-1 conf – confirmation of tim23-1 mutant yeast growth inhibitors; shares compounds with tim23-1 inh; inhibition, % at 20 µM; S. cerevisiae tim23-1 growth, BacTiter-Glo luminescence, 24 h; 4,400 tested, 83% active; AID 463218;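 active = inhibition above about 39% in either of two replicate wells at 20 µM, limit read from the data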;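 note: temperature-sensitive tim23-1 mutant grown at 25 °C; 0% = DMSO wells with yeast and 100% = medium wells without yeast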
* hit, by the source's call; . = no result given. Cut-off read from the data, not from the text of the source, unless noted: active = inhibition above about 50%; inactive = the rest.

SMILES | NALP3 yeast inh | SKKanGAS inh | tim23-1 inh | tim10-1 inh | TIM10 inh | NALP3 yeast conf | Casp1-ASC yeast | NALP3 retest | tim10-1 confirm | tim10 confirm | tim23-1 conf
Oc1c(Cl)cc(Cl)cc1Sc1cc(Cl)cc(Cl)c1O | 97* | 106* | 34 | -80 | 45* | 99* | . | . | . | 39* | .
O=C(Nc1ccccc1)c1ccc2c(c1)OCCO2 | 37 | 6 | 44 | -2 | 29 | . | . | . | . | . | .
CC12CCC(C(=O)N(CC(=O)O)C1=O)C2(C)C (configuration not stated) | 12 | 3 | -1 | -11 | 8 | . | . | . | . | . | .
Cc1cccc(-c2nc(Nc3ccc(N4CCOCC4)cc3)c3ccccc3n2)c1 | 25 | 12 | 32 | 27 | 6 | . | . | . | . | . | .
COc1ccc(NC(=O)CNC(=O)Cc2cccc3ccccc23)c(OC)c1 | 7 | -4 | 21 | 8 | 2 | . | . | . | . | . | .
c1ccc(-c2cc3cc4c(cc3cn2)OCO4)cc1 | 55* | . | 62* | -32 | -17 | 58* | 71* | 67* | . | . | 50*
COc1c(OC(C)=O)c(=O)n2c3ccccc3c3ccnc1c32 | 71* | -8 | 83* | 70* | 73* | 75* | 26 | 64* | 64* | 80* | 67*
CCCCCCCCCn1c2c(c(=N)c3c1CCC3)CCC2 | 59* | 21 | 67* | 64* | 48* | 65* | 23 | 55* | 60* | 50* | 83*
Cc1ccc(NC(=O)c2cc(S(=O)(=O)N3CCCCC3)c[nH]2)cc1C | 12 | 2 | -4 | -20 | 0 | . | . | . | . | . | .
CC(C)(C)C(=O)O/N=C(\N)c1c(Cl)cccc1Cl | 5 | 2 | 4 | 5 | 2 | . | . | . | . | . | .
C=CCSc1n[nH]c(-c2ccc(OCCC)cc2)n1 | 57* | -16 | 66* | 21 | 46* | 73* | 56* | 48 | . | 41* | 38*
O=C(NC(=S)NNC(=O)c1ccccc1O)c1cccs1 | 59* | 90* | 53* | 0 | 51* | 78* | 70* | 56* | . | 47* | 66*
CCCNC(=O)c1ccc(-c2nc3ccccc3s2)s1 | 58* | 10 | 56* | 3 | 55* | 76* | 32 | 33 | . | 33* | 77*
Cc1ccc(C(=O)Oc2oc(-c3ccccc3)nc2C=Nc2ccc(N(C)C)cc2)cc1 | 18 | 5 | 19 | 26 | 3 | . | . | . | . | . | .
Cn1cc(C(=O)CCl)c2ccccc21 | . | 5 | . | . | . | . | . | . | . | . | .
Cc1ccc(NNC(=O)C(O)(c2cccc(C(F)(F)F)c2)c2cccc(C(F)(F)F)c2)cc1 | 16 | 29 | 19 | -16 | 27 | . | . | . | . | . | .
COc1ccc2cc3c(N)nn(C(=O)Cc4ccccc4OC)c3nc2c1 | 8 | -1 | 9 | 27 | 8 | . | . | . | . | . | .
Cc1ccc(-c2csc(NC(=O)c3cccc(C)c3)c2C(=O)O)cc1 | 65* | 39 | 83* | 72* | 83* | 70* | 66* | 61* | 84* | 90* | 89*
Cc1ccc2nc(NC(=O)Cn3nc(C)c([N+](=O)[O-])c3C)sc2c1 | 50 | 1 | 51* | 25 | 48* | -2 | . | . | . | -9 | 65*
COCCCNc1nc2ccccc2nc1NS(=O)(=O)c1cccc(C)c1 | 7 | 6 | 34 | 13 | 17 | . | . | . | . | . | .
O=C(NCCCc1ccccc1)c1c(O)nc2sccn2c1=O | 63* | 5 | 70* | 36 | 31 | 77* | 39 | 59* | . | . | 54*
CCCCCCCCC(=O)N/N=C/c1ccccn1 | 23 | -9 | 24 | 34 | 3 | . | . | . | . | . | .
O=C(NNC(=O)c1cc([N+](=O)[O-])ccc1Cl)c1cccnc1 | 9 | . | 5 | -6 | 4 | . | . | . | . | . | .
O=C(Nc1ccccc1Cl)C1CCN(S(=O)(=O)c2cccc3nonc23)CC1 | 27 | -5 | 22 | 19 | -14 | . | . | . | . | . | .
Cc1ccc(-c2csc(NC(=O)/C=C/c3ccco3)c2C(=O)O)cc1 | 83* | 12 | 79* | 76* | 81* | 90* | 90* | 84* | 74* | 79* | 89*
SMILES | NALP3 yeast inh | SKKanGAS inh | tim23-1 inh | tim10-1 inh | TIM10 inh | NALP3 yeast conf | Casp1-ASC yeast | NALP3 retest | tim10-1 confirm | tim10 confirm | tim23-1 conf
CCc1ccccc1NC(=O)COc1ccc(N2CC(C(N)=O)CC2=O)cc1 (configuration not stated) | 20 | 0 | -5 | -22 | 3 | . | . | . | . | . | .
CCCCCCCCn1c(=O)c(C(=O)OC)c(N)c2ccccc21 | 60* | 3 | 64* | 36 | 32 | 28 | . | . | . | . | 44*
COc1cc2oc3ccccc3c(=O)c2cc1OC | 62* | -11 | 63* | 43* | 7 | 72* | 55* | 59* | 21 | . | 53*
COc1ccc(C(=O)NCC(=O)N2CCN(c3ncccn3)CC2)cc1OC | 9 | . | 0 | 2 | -5 | . | . | . | . | . | .
CCNC(=O)c1c(O)c2ccccc2[nH]c1=O | 68* | -1 | 54* | 13 | 27 | 79* | 53* | 71* | . | . | 41*
CN1CCN(C(CC(=O)Nc2cccc(O)c2)C(=O)O)CC1 (configuration not stated) | 16 | 0 | -3 | -3 | 15 | . | . | . | . | . | .
Cc1cccc(NC(=S)N2CCN(C(=O)c3ccco3)CC2)c1 | 19 | -3 | -1 | 7 | 10 | . | . | . | . | . | .
Cn1c(=O)c(C(=O)NCCO)c(O)c2ccccc21 | 14 | -3 | 36 | -10 | 5 | . | . | . | . | . | .
CC(C)(O)c1cc2ccc(C#Cc3ccsc3)cc2c(=O)o1 | 65* | . | 60* | 12 | 17 | 51* | 67* | 58* | . | . | 24
CC(/C=N/NC(=O)c1cccs1)=C\c1ccccc1 | 54* | 10 | 53* | -16 | 8 | 69* | 63* | 53* | . | . | 48*
CCOC(=O)c1cccc(NC(=O)c2cccs2)c1 | 61* | 4 | 57* | 36 | 65* | 79* | 51* | 53* | . | 57* | 80*
O=C(Nc1csc(Cl)c1)c1ccccc1 | 80* | -2 | 56* | 20 | 43* | 81* | 86* | 79* | . | 41* | 69*
